Cycloheximide cs = Cycloheximide Counterscreen for Small Molecule Inhibitors of Shiga Toxin. max response, %. AID 2314, 2010. cell reporter, cycloheximide protein synthesis inhibition counterscreen. 300,000 compounds, 12% hits; in the data active means max response mostly above about 13%, no sharp cut-off; inactive means mostly below about 14%; further: read at 38.3 µM for the half of the compounds with a filed dose; 0% is about no effect
LmPK inh = qHTS Assay for Inhibitors of Leishmania Mexicana Pyruvate Kinase (LmPK); Q27686; purified LmPK, Kinase-Glo ATP luminescence, 1 h; Potency, µM (top dose mostly 57.5 µM), for the others: at the top dose activity change, negative = inhibition, most hits filed as inhibitors; 290,000 compounds, 0.37% hits; further: potency means the concentration at half of the fitted maximal effect; on the % scale 0 is the no-effect control and ±100 the full control effect
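Purified LmPK (0.1 nM) converted ADP (0.1 mM) to ATP with PEP (0.5 mM) in imidazole buffer pH 7.2 with KCl and MgCl2, 1 h at room temperature. ATP was read by Kinase-Glo luminescence; data normalized to uninhibited and no-enzyme controls.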
Giardia FBPA inh = qHTS Assay for Inhibitors of Fructose-1,6-bisphosphate Aldolase from Giardia Lamblia. A8B2U2. purified Giardia FBPA. Potency, µM (titrated, usually from 59.6 µM), inactives show top-dose activity, negative = inhibition, usual class: inhibitors. 290,000 compounds, 0.71% hits; further: potency means the concentration at half of the fitted maximal effect; on the % scale 0 is the no-effect control and ±100 the full control effect; nearly all actives have a fitted effect of over 55% in size
Target sequence (A8B2U2 whole entry, looked up): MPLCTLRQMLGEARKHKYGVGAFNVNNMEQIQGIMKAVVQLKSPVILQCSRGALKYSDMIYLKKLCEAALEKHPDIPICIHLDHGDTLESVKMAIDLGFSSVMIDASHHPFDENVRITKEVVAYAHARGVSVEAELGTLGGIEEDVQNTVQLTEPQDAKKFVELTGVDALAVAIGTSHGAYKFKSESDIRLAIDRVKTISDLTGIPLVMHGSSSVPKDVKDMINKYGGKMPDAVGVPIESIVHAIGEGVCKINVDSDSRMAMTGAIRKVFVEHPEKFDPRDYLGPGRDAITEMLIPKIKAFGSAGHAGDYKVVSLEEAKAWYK
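40 nM FBPA preincubated 10 min at RT with compound (up to 57.5 uM final), then substrate plus GAPDH/TPI/NAD/arsenate coupling and diaphorase/resazurin added. Fluorescence read after 20 min at RT, 525/598 nm.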
RE007 growth inh = qHTS Assay for Inhibitors of the HIV-1 protein Vpr | S. pombe RE007 Vpr strain, BacTiter-Glo ATP luminescence, 24 h | Potency, µM (titrated, usually from 92.2 µM), inactives show at the top dose activity change, negative = less growth, most hits filed as inhibitors | 360,000 compounds, 0.21% hits | AID 651644, 2012; active means well fitted falling curve with a large enough effect; inconclusive means small, poorly fitted or top-dose-only effect; inactive means no such curve, though single readings can be large or run the other way; further: potency means the concentration at half of the fitted maximal effect; on the % scale 0 is the no-effect control and ±100 the full control effect; nearly all actives have a fitted effect of over 50% in size
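Fission yeast RE007 carrying one integrated HIV-1 vpr copy, seeded at OD 0.01 in PMG+AL medium with 23 nL pinned compound. Grown 24 h at 30 degrees; viability read by BacTiter-Glo luminescence after 5 min.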
TbPYK inhibitor = qHTS of Trypanosoma Brucei Inhibitors; TbPYK enzyme, Kinase-Glo Plus ATP luminescence, 45 min; Potency, µM (titrated, usually from 76.8 µM), for the others: at the highest dose activity, negative = inhibition, actives largely listed as inhibitors; 410,000 compounds, 0.12% hits; AID 624173, 2012; further: potency means the concentration at half of the fitted maximal effect; on the % scale 0 is the no-effect control and ±100 the full control effect; nearly all actives have a fitted effect of over 50% in size
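Assay buffer: 50 mM TEA pH 7.2, 100 mM KCl, 10 mM MgCl2, 0.05% BSA, 0.01% Tween-20. Pyruvate kinase from T. brucei plus substrate met compound, then ADP (130 uM final). Luminescence was read post 45 min RT.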
Shiga inhibitor = A qHTS for Small Molecule Inhibitors of Shiga Toxin; Vero cells, Shiga toxin protein synthesis inhibition reporter; inhibition, % at 38.7 µM; 290,000 compounds, 9.2% hits; AID 2315, 2010; in the data active means inhibition mostly above about 28%, no sharp cut-off; inactive means mostly below about 43%; further: 0% is about no effect
Active calls of the source: *; ? = inconclusive; / = not tested or not shown; ! = a repeat was not active; [ ] = another dose, or the depositor's remark. Only a selection was taken, and hits are over-represented in it overall. Unless noted, the call rests on the fitted dose curve; in most records, active means well fitted curve in the direction sought with a large enough effect; inconclusive means small, poorly fitted or top-dose-only effect, or another doubt; inactive means no such curve, though single readings can be large; an effect the other way counts as inactive or inconclusive.

SMILES | Cycloheximide cs | LmPK inh | Giardia FBPA inh | RE007 growth inh | TbPYK inhibitor | Shiga inhibitor
CN(CC(=O)Nc1n[nH]c(=S)s1)S(=O)(=O)c1cccc2cccnc12 | -5 | 1% | ? | 6% | ? | -7
COc1ccc(C(=O)/C=C/Sc2nc3ccccc3o2)cc1 | 51* | -5% | -2% | 13% | 2% | 135*
O=C(Nc1nnc(-c2ccccc2F)s1)C1CCCO1 (stereo unspecified) | 39* | -6% | -13% | 4% | -13% | 64*
c1ccc2c(c1)CSc1ccccc1N2 | / | / | / | ? | -4% | /
CC(C)NC(=O)C1(C)CCCN1Cc1ccccc1C#N (stereo unspecified) | / | / | / | -5% | -10% | /
COC(=O)CN(C)C(=O)c1ccc2nc(Cc3cccc(Cl)c3)oc2c1 | 51* | -1% | 23% | 2% | 5% | /
O=C1c2ccccc2C(=O)N1CCc1ccccn1 | 16* | -7% | -3% | 1% | 1% | 13
C/C(=N\N1CCN(c2ccccc2)CC1)c1ccccc1O | 23* | 0% | 19% | -6% | 2% | 33
CC1C(=O)NN=C1C(=O)N/N=C\c1ccc(O)cc1O (stereo unspecified) | 24* | ? | -23% | -16% | 6% | 30
Cn1c(-c2csc(-c3ccccc3)n2)n[nH]c1=S | 16* | -2% | 12% | -5% | ? | 25
Nc1c(Cl)cc2c(c1Oc1ccccc1)C(=O)c1ccccc1C2=O | 29* | -14% | 1% | -18% | -4% | 27
Cc1ccc(S(=O)(=O)c2ccsc2NC(=O)c2ccccc2)cc1 | / | / | / | 10% | -7% | /
Cn1c(COc2ccccc2)nnc1SCc1nc2ccccc2[nH]1 | -3 | 1% | 0% | 14% | 0% | -5
COc1ccc(C(=O)N/C(N)=N/c2nc3ccccc3o2)cc1 | 7 | -1% | 11% | 2% | -2% | 7
O=C1C=CC(=O)N1c1ccc2ccccc2c1 | / | / | / | 2.2µM* | ? | /
CSc1ccc(/C=N/NC(=O)c2cc(O)cc(O)c2)cc1 | 22* | ? | 2% | -9% | -6% | 41*
Cc1c(-c2nc(-c3ccc(C(C)(C)C)cc3)no2)n(C)oc1=O | 60* | -1% | -2% | 2% | -2% | 161*
O=C(Nc1nnc(-c2ccncc2)s1)C1CCCO1 (stereo unspecified) | 17* | 2% | -15% | -20% | 5% | 35*
Cc1ccc(C)c(-n2c(-c3csc(C)c3C)n[nH]c2=S)c1 | -5 | 7.1µM* | 11% | 5% | ? | -4
O=C1C(c2ccccc2)SC(=Nc2ccccc2)N1S(=O)(=O)c1ccccc1 (stereo unspecified) | 30* | 0% | 3% | -12% | -24% | 45
Cc1c(C)n(Cc2ccccc2)c2ncnc(NCCCN(C)C)c12 | 0 | -14% | 2% | 1% | -2% | -6
O=C(N/N=C/c1ccc(Cl)cc1)c1n[nH]c2c1CCCC2 | 41* | -2% | 4% | 13% | 3% | 83*
Cc1cccc(C)c1OCc1cc(C(=O)N2CCC(c3ccncc3)CC2)no1 | 37* | -6% | / | -16% | 1% | 58*
CCc1nc2ccc(C(=O)N(CC)CCN(C)C)cn2c1N(CC)CCOC | / | / | / | -4%[18.4 µM] | -3% | /
CC(C)NC(=O)c1ccc(CSCc2ccccc2Cl)o1 | 27* | 1% | -4% | 9% | -13% | 21
SMILES | Cycloheximide cs | LmPK inh | Giardia FBPA inh | RE007 growth inh | TbPYK inhibitor | Shiga inhibitor
CC[C@H](C)[C@@H](NC(=O)O[C@@H]1Cc2cc(Br)ccc2O[C@H]1c1cccc(OC)c1)C(=O)OC | / | / | 1% | / | / | /
O=C(COc1ccc(S(=O)(=O)NCc2ccccc2)cc1Cl)NCc1ccncc1 | -2 | -2% | -27% | -25% | -11% | -18
c1ccc(SCc2nc(-c3ccncc3)n[nH]2)nc1 | 16 | 8% | -4% | 3% | 6% | 46*
COc1cc(/C=N/Nc2cc(C)nc(N)n2)ccc1O | 13 | 0% | -25% | 6% | 4% | 36*
CCCN(CCC)CCCNC(=O)C1CCN(c2nc3ccc(CC)cc3s2)CC1 | / | / | / | / | 5% | /
Cc1ccc(NC(=O)/C=C\C(=O)O)c([N+](=O)[O-])c1 | 12 | -1% | 6% | -16% | 3% | -4
COc1ccc(-n2c(C)n[nH]c2=O)cc1 | -2 | 4% | 8% | 9% | 1% | -10
CC1CN(C(=S)NC(=O)c2ccc(Cl)cc2)CC(C)O1 (stereo unspecified) | -2 | 0% | / | -10% | -27% | -4
COc1ccc2ccccc2c1/C=N/NC(=O)c1ccc(C)nc1 | 15 | -8% | -10% | -9% | -2% | 7
O=C(Oc1ccc2ccc(OC(=O)N3CCCCCC3)cc2c1)N1CCCCCC1 | 22* | 4% | 3% | -18% | 1% | 40*
C/C(=N\NC(=O)c1cccc(Cl)c1)c1cccc(NC(=O)c2ccco2)c1 | 24* | 7% | -1% | -9% | -16% | 91*
NC(=S)N1CCCc2ccccc21 | 9 | 0% | -10% | 3% | 0% | 12
CC(=O)N(/C=C1\SC(=S)N(c2ccccc2)C1=O)c1ccccc1 | 9 | -2% | -6% | -10% | -9% | 40
CCCOc1ccc(N2C(=O)CC(SCCc3nc4ccccc4[nH]3)C2=O)cc1 (stereo unspecified) | -1 | -9% | -7% | -11% | -10% | -10
O=C(Nc1nnc(Cc2ccc(Cl)cc2)s1)C1CCCO1 (stereo unspecified) | 18 | -1% | 0% | -14% | -4% | 40
O=C(COc1ccccc1)Nc1ccccc1Cl | 41* | -7% | 10% | -22% | -3% | 108*
O=C(c1ccccc1)c1ccc2ccccc2c1 | / | / | / | -26% | 2% | /
COc1oc(=O)c2cc(N)ccc2c1Cl | 62* | / | 0% | / | / | 71*
Cc1cccc(CSc2nc(=O)c3c(n2C)NC(=O)CC3c2cc(F)cc(F)c2)c1 (stereo unspecified) | / | / | / | / | 1% | /
Cc1cnc(C(=O)Nc2ccc(F)c(F)c2)cn1 | 21* | -18% | 13% | -13% | 2% | 55*
O=[N+]([O-])c1ccc(N/N=C/c2ccccc2O)cc1 | 65* | -2% | 4% | / | 0% | 89*
NC(=O)c1ccccc1N/C=C/C(=O)c1ccco1 | 30* | ? | -4% | -8% | -4% | 69*

Screening results (PubChem)
